Measurements published in PubChem BioAssay AID1159580 (chemical genetic matrix, 2015).
Screen size: about 5,500 compounds; about 2,000 (36%) were called active. Not shown: some 18% with an inconclusive outcome. Cut-off read from the data, not from the text of the source: active = normalized growth mostly below about 0.91 (no sharp cut-off); inconclusive = no clear call, values can overlap the other calls; inactive = mostly above about 0.92. The list shows a part of the results.

Test: chemical genetic growth profiling, strain panel (AID 1159580);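 note: tested at 20 µM; growth read once vehicle control cultures reached saturation at 30 °C; 1 = growth at the plate median or of vehicle wells; lower values mean less growth of the strain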
Details: growth OD

Measured: normalized growth

C#C[C@]1(O)CCC2C3CCc4cc(O)ccc4C3CC[C@@]21C (stereo partly drawn)
active: S. cerevisiae deletion strains, locus YJR066W, strain TOR1, stronger effect = lower value 0.81 | S. cerevisiae deletion strains, locus YKL009W, strain mrt4, stronger effect = lower value 0.827 | S. cerevisiae deletion strains, locus YLR262C, strain YPT6 (second series), stronger effect = lower value 0.735 | S. cerevisiae deletion strains, locus YLR342W, strain FKS1 (second series), stronger effect = lower value 0.724 | S. cerevisiae deletion strains, locus YLR418C, strain cdc73, stronger effect = lower value 0.791 | S. cerevisiae deletion strains, locus YMR125W, strain sto1, stronger effect = lower value 1.13 [resistant] | S. cerevisiae deletion strains, locus YNL307C, strain MCK1, stronger effect = lower value 0.813 | S. cerevisiae deletion strains, locus YOR184W, strain ser1, stronger effect = lower value 0.624 | S. cerevisiae deletion strains, locus YPL051W, strain arl3, stronger effect = lower value 0.91
inactive: S. cerevisiae deletion strains, locus YJR043C, strain POL32, stronger effect = lower value 0.927 | S. cerevisiae deletion strains, locus YKL068W, stronger effect = lower value 1.03 | S. cerevisiae deletion strains, locus YKL085W, strain MDH1 (second series), stronger effect = lower value 1.01 | S. cerevisiae deletion strains, locus YKL085W, strain MDH1, stronger effect = lower value 1.01 | S. cerevisiae deletion strains, locus YKL160W, strain elf1, stronger effect = lower value 0.996 | S. cerevisiae deletion strains, locus YKR001C, strain vps1, stronger effect = lower value 0.959 | S. cerevisiae deletion strains, locus YKR026C, strain gcn3, stronger effect = lower value 1.05 | S. cerevisiae deletion strains, locus YKR091W, strain srl3, stronger effect = lower value 1.02 | S. cerevisiae deletion strains, locus YLL001W, strain dnm1, stronger effect = lower value 1.05 | S. cerevisiae deletion strains, locus YLL026W, stronger effect = lower value 1.01 | S. cerevisiae deletion strains, locus YLL041C, strain sdh2, stronger effect = lower value 1.03 | S. cerevisiae deletion strains, locus YLR027C, strain aat2, stronger effect = lower value 0.938 | S. cerevisiae deletion strains, locus YLR039C, strain RIC1, stronger effect = lower value 0.766 | S. cerevisiae deletion strains, locus YLR058C, strain SHM2, stronger effect = lower value 0.995 | S. cerevisiae deletion strains, locus YLR102C, strain apc9, stronger effect = lower value 1.03 | S. cerevisiae deletion strains, locus YLR113W, strain HOG1, stronger effect = lower value 1.05 | S. cerevisiae deletion strains, locus YLR221C, strain rsa3, stronger effect = lower value 0.965 | S. cerevisiae deletion strains, locus YLR258W, strain gsy2, stronger effect = lower value 0.982 | S. cerevisiae deletion strains, locus YLR262C, strain YPT6, stronger effect = lower value 0.683 | S. cerevisiae deletion strains, locus YLR268W, strain sec22, stronger effect = lower value 0.91 | S. cerevisiae deletion strains, locus YLR320W, strain mms22, stronger effect = lower value 0.898 | S. cerevisiae deletion strains, locus YLR330W, strain CHS5, stronger effect = lower value 1.01 | S. cerevisiae deletion strains, locus YLR342W, strain FKS1, stronger effect = lower value 0.983 | S. cerevisiae deletion strains, locus YLR357W, strain rsc2, stronger effect = lower value 1.1 | S. cerevisiae deletion strains, locus YLR370C, strain arc18, stronger effect = lower value 1.03 | S. cerevisiae deletion strains, locus YLR371W, strain rom2, stronger effect = lower value 1.03 | S. cerevisiae deletion strains, locus YLR384C, strain iki3, stronger effect = lower value 1.04 | S. cerevisiae deletion strains, locus YML016C, strain PPZ1, stronger effect = lower value 1.03 | S. cerevisiae deletion strains, locus YML032C, strain rad52, stronger effect = lower value 0.913 | S. cerevisiae deletion strains, locus YML120C, strain ndi1, stronger effect = lower value 0.985 | S. cerevisiae deletion strains, locus YML124C, strain tub3, stronger effect = lower value 1.03 | S. cerevisiae deletion strains, locus YMR058W, strain fet3, stronger effect = lower value 0.947 | S. cerevisiae deletion strains, locus YMR078C, strain ctf18, stronger effect = lower value 1.02 | S. cerevisiae deletion strains, locus YMR129W, stronger effect = lower value 1.02 | S. cerevisiae deletion strains, locus YMR205C, strain PFK2, stronger effect = lower value 0.995 | S. cerevisiae deletion strains, locus YMR223W, strain ubp8, stronger effect = lower value 0.948 | S. cerevisiae deletion strains, locus YMR231W, strain pep5, stronger effect = lower value 1.02 | S. cerevisiae deletion strains, locus YMR307W, strain GAS1, stronger effect = lower value 0.681 | S. cerevisiae deletion strains, locus YNL067W, strain RPL9B, stronger effect = lower value 0.9 | S. cerevisiae deletion strains, locus YNL071W, strain lat1, stronger effect = lower value 0.97 | S. cerevisiae deletion strains, locus YNL183C, strain NPR1, stronger effect = lower value 0.91 | S. cerevisiae deletion strains, locus YNL209W, strain ssb2, stronger effect = lower value 1.02 | S. cerevisiae deletion strains, locus YNL233W, strain BNI4, stronger effect = lower value 0.928 | S. cerevisiae deletion strains, locus YNL248C, strain rpa49, stronger effect = lower value 0.955 | S. cerevisiae deletion strains, locus YNL250W, strain rad50, stronger effect = lower value 0.989 | S. cerevisiae deletion strains, locus YNL271C, strain bni1, stronger effect = lower value 0.968 | S. cerevisiae deletion strains, locus YNL298W, strain CLA4, stronger effect = lower value 0.909 | S. cerevisiae deletion strains, locus YNL322C, strain KRE1 (second series), stronger effect = lower value 1.03 | S. cerevisiae deletion strains, locus YNL322C, strain KRE1, stronger effect = lower value 1.01 | S. cerevisiae deletion strains, locus YNR049C, strain mso1, stronger effect = lower value 1.04 | S. cerevisiae deletion strains, locus YNR052C, strain pop2, stronger effect = lower value 0.965 | S. cerevisiae deletion strains, locus YOL006C, strain TOP1, stronger effect = lower value 0.726 | S. cerevisiae deletion strains, locus YOL012C, strain htz1 2.07 | S. cerevisiae deletion strains, locus YOL147C, strain pex11, stronger effect = lower value 1.02 | S. cerevisiae deletion strains, locus YOR001W, strain rrp6, stronger effect = lower value 0.939 | S. cerevisiae deletion strains, locus YOR061W, strain CKA2, stronger effect = lower value 1.01 | S. cerevisiae deletion strains, locus YOR069W, strain VPS5, stronger effect = lower value 1.02 | S. cerevisiae deletion strains, locus YOR070C, strain gyp1, stronger effect = lower value 0.987 | S. cerevisiae deletion strains, locus YOR080W, strain dia2, stronger effect = lower value 1.01 | S. cerevisiae deletion strains, locus YOR083W, strain WHI5, stronger effect = lower value 0.974 | S. cerevisiae deletion strains, locus YOR106W, strain vam3, stronger effect = lower value 0.938 | S. cerevisiae deletion strains, locus YOR136W, strain idh2, stronger effect = lower value 1.01 | S. cerevisiae deletion strains, locus YOR144C, strain elg1, stronger effect = lower value 0.998 | S. cerevisiae deletion strains, locus YOR231W, strain MKK1, stronger effect = lower value 0.95 | S. cerevisiae deletion strains, locus YOR265W, strain rbl2, stronger effect = lower value 1.03 | S. cerevisiae deletion strains, locus YOR270C, strain vph1, stronger effect = lower value 0.905 | S. cerevisiae deletion strains, locus YOR290C, strain snf2, stronger effect = lower value 0.908 | S. cerevisiae deletion strains, locus YOR316C, strain cot1, stronger effect = lower value 1.04 | S. cerevisiae deletion strains, locus YPL078C, strain atp4, stronger effect = lower value 0.915 | S. cerevisiae deletion strains, locus YPL106C, strain sse1, stronger effect = lower value 1.14 | S. cerevisiae deletion strains, locus YPL240C, strain hsp82, stronger effect = lower value 1.02 | S. cerevisiae deletion strains, locus YPL241C, strain CIN2, stronger effect = lower value 1.03 | S. cerevisiae deletion strains, locus YPL256C, strain CLN2, stronger effect = lower value 1.03 | S. cerevisiae deletion strains, locus YPR119W, strain clb2, stronger effect = lower value 1.04 | S. cerevisiae deletion strains, locus YPR141C, strain kar3, stronger effect = lower value 1.04 | S. cerevisiae deletion strains, locus YPR163C, strain tif3, stronger effect = lower value 0.934 | S. cerevisiae deletion strains, locus YPR167C, strain met16, stronger effect = lower value 1.01 | S. cerevisiae deletion strains, strain wtn01, stronger effect = lower value 0.906 | S. cerevisiae strains, strain wild type, stronger effect = lower value 0.999
